From PubChem BioAssay (NCI)
This is part of a sample that, as a whole, favours compounds with a hit. Of some 79,000 tested, about 15% had one in any assay. No stated cut-off is given here; in the data, active means growth inhibition above about 70%; inactive means the rest.

What was measured:
[1] = NCI Yeast Anticancer Drug Screen. Data for the rad50 strain (AID 155);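 further: 0% = growth of vehicle-only cultures of the same strain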; settings: S. cerevisiae rad50 strain growth inhibition; at 50.0 µM; stronger effect = higher value
Procedure, shortened: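 Growth of the mutant yeast was measured after compound exposure and referenced to vehicle-treated cultures.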

[2] = NCI Yeast Anticancer Drug Screen. Data for the mec2-1 strain (AID 157); settings: S. cerevisiae mec2-1 strain, at 50.0 µM, stronger effect = higher value
Procedure, shortened: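 Using mec2-1 yeast: add compound, measure growth, express inhibition versus vehicle-treated cultures.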

[3] = NCI Yeast Anticancer Drug Screen. Data for the sgs1 mgt1 strain (AID 161);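 further: 0% = growth of cultures given vehicle only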; settings: S. cerevisiae sgs1 mgt1 strain, at 50.0 µM, stronger effect = higher value
Procedure, shortened: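 Percent growth inhibition was derived by comparing compound-exposed mutant yeast with vehicle-exposed cultures. The strain carries alterations in DNA damage repair.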

[4] = NCI Yeast Anticancer Drug Screen. Data for the cln2 rad14 strain (AID 165);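 further: 0% = growth equal to vehicle treated cultures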; settings: S. cerevisiae cln2 rad14 strain, at 50.0 µM, stronger effect = higher value
Procedure, shortened: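 Yeast strain cln2 rad14, bearing defects in cell cycle control and DNA repair, serves as the test system; values reflect growth inhibition compared with vehicle.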

[5] = NCI Yeast Anticancer Drug Screen. Data for the bub3 strain (AID 167); settings: S. cerevisiae bub3 mutant strain, at 50.0 µM, stronger effect = higher value
Procedure, shortened: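 Whole-cell yeast assay. The mutant strain was incubated with compounds, and growth inhibition was determined by comparison with vehicle-treated cells.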

[6] = NCI Yeast Anticancer Drug Screen. Data for the mlh1 rad18 strain (AID 175); settings: S. cerevisiae mlh1 rad18 strain growth inhibition; at 50.0 µM; stronger effect = higher value
Procedure, shortened: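 Steps: expose repair-defective yeast to compound; measure growth; express inhibition against vehicle-treated controls.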

Measured: growth inhibition

CC(=O)OC1C(COS(=O)(=O)c2ccc(C)cc2)OCOC(COS(=O)(=O)c2ccc(C)cc2)C1OC(C)=O (stereo not given)
inactive: [1] 0.2% | [2] 4.4% | [3] -0.55% | [4] -26.2% | [5] -0.7% | [6] 18.4%

N[C@@H]1c2c(Br)sc(N3CCOCC3)c2C(=O)[C@@H]1O
inactive: [1] 10.8% | [2] -10.4% | [3] 4.1% | [4] -18.6% | [5] 5.4% | [6] -31.6%

N#CC1(CCCI)CCCC1
inactive: [1] 9.3% | [2] 7.05% | [3] 7.95% | [4] -7.45% | [5] -2.3% | [6] 6.1%

Cc1ccc(N2C(=O)CSC2=S)cc1F
inactive: [1] 1.55% | [2] 6.55% | [3] 47.4% | [4] 8.15% | [5] 5.6% | [6] 10.7%

COC(=O)C(CC(=O)Nc1ccc(Cl)c(Cl)c1)C(=O)C(=O)Nc1ccc(Cl)c(Cl)c1 (stereo not given)
inactive: [1] -36.2% | [2] -15.6% | [3] -34% | [4] 6.6% | [5] -3.25% | [6] -10.7%

CCCCCCCCCCCC(=O)N(C)CCS(=O)(=O)O
inactive: [1] 6.2% | [2] -28.8% | [3] 4.55% | [4] 13.1% | [5] -20.6% | [6] 8.45%

CCN(CC)CC(C)(C)C(=O)/C=C/c1ccc(C)cc1
inactive: [1] 39.5% | [2] 12.8% | [3] 57.5% | [4] 3.9% | [5] -13.4% | [6] 19.9%

Cc1nc(C)c(N2CCN(S(=O)(=O)N(Cc3ccccc3)Cc3ccccc3)CC2)c(=O)[nH]1
inactive: [1] -22.7% | [2] -5.95% | [3] -32.3% | [4] 3.85% | [5] -5.65% | [6] 4.2%

N#Cc1c(-c2ccccc2)cc(-c2ccccc2)[nH]c1=O
inactive: [1] 18.6% | [2] 7.4% | [3] 16.4% | [4] 11.7% | [5] 3.5% | [6] 22.9%

CCCCCCCCCCCCCCCCCCNC(=O)c1c(Br)c(Br)cc(Br)c1C(=O)O
inactive: [1] -1.45% | [2] 8.55% | [3] 13.2% | [4] -8.35% | [5] -3.7% | [6] 6.75%

CC(=O)Oc1c(C)n(C(C)=O)c2cc(Cl)ccc12
inactive: [1] 1.35% | [2] -5.55% | [3] 15.3% | [4] -45% | [5] 6.15% | [6] -8.3%

COc1ccc(-c2coc3c4c(c5c(c3c2=O)OC(C)(C)CC5)OC(C)(C)C=C4)cc1OC
inactive: [1] 11.3% | [2] 10.8% | [3] 15.7% | [4] 38% | [5] 18.1% | [6] 39.5%

CC(=O)Oc1cc2c3ccccc3ccc2c2ccccc12
inactive: [1] 13% | [2] -9.5% | [3] 10.1% | [4] -2.9% | [5] 8.85% | [6] 0.05%

C=CCCC(C)(C(=O)OCC)C(=O)OCC
inactive: [1] 7.45% | [2] -15.8% | [3] -23.9% | [4] -30.3% | [5] 1.45% | [6] -11%

COc1ccc(C(=O)CC(=O)CCC(=O)Nc2cc(C)ccc2C)cc1
inactive: [1] -6.55% | [2] 5.2% | [3] 18.2% | [4] -7.75% | [5] 5.25% | [6] 25.1%

c1ccc2c(c1)c1ccccc1c1c3ccccc3c3ccccc3c21
inactive: [1] -10.9% | [2] -14.6% | [3] -1.05% | [4] -18.6% | [5] 0.65% | [6] -20.1%

N#CCN(CCc1ccccc1)CCc1ccccc1
inactive: [1] 8.35% | [2] -9.95% | [3] 13.2% | [4] -17.6% | [5] -0.35% | [6] 34.1%

COC1OC2COC(C2O)C1OS(=O)(=O)c1ccc(C)cc1 (stereo not given)
inactive: [1] -3.2% | [2] 9.7% | [3] 9.2% | [4] -46.1% | [5] -12.3% | [6] -13.3%

C/C=C(/c1ccccc1)c1ccc(N(C)C)cc1
inactive: [1] 2.25% | [2] 0.85% | [3] -10.1% | [4] -4.7% | [5] 9.2% | [6] 4.35%

CN1/C(=C/C=C/C=C/C=C2C(=O)c3ccccc3C2=O)C(C)(C)c2ccccc21
inactive: [1] -13.6% | [2] 10.5% | [3] 16.1% | [4] -39.5% | [5] -8.9% | [6] 26.8%
